Screens: PubChem, The Scripps Research Institute Molecular Screening Center
AHR activator: activates the human aryl hydrocarbon receptor. activation, % at 5 µM. actives 2.5% (n = 320,000). AHR-responsive luciferase reporter cells, luminescence; in the data active = activation above about 47%;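 note: 0% = vehicle wells and 100% = reference agonist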
hgDAF12 agonist: agonists of H. glycines DAF-12 nuclear receptor. HEK293 GAL4-hgDAF12 UAS-luciferase reporter, agonist luminescence; normalized to butyrate control. activation, % at 6.8 µM. actives 1.8% (n = 370,000);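 active = activation above a cutoff set at the mean of all screened compounds plus 3 SD, cut at about 10% in these data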;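 note: 0% = DMSO wells and 100% = sodium butyrate wells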
hcDAF-12 act: activators of H. contortus DAF-12 nuclear receptor. HEK293 hcDAF-12 lit1-tk-luc reporter, luminescence; 0% DMSO, 100% Δ7-dafachronic acid. activation, % at 6.8 µM. actives 1.4% (n = 370,000). AID 652067;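 active = activation above the mean of all tested compounds plus 3 SD, cut at about 5.5% in these data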;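 note: 100% = response to 3 µM Δ7-dafachronic acid high control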
DAX1 inh-1: inhibits human nuclear receptor DAX1 | HEK293 Gal4-DAX1 luciferase reporter, luminescence | P51843 | actives 0.99% (n = 340,000) | AID 504766 | inhibition, % at 6.75 µM;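 active = inhibition above the mean over all tested compounds plus 3 SD, cut at about 4.2% in these data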;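 note: 0% = DAX1-transfected cells with DMSO and 100% = empty-vector control cells with DMSO; inhibition shows as a rise in luminescence from relieved DAX1 repression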
Target sequence (P51843 207-470 limits assumed): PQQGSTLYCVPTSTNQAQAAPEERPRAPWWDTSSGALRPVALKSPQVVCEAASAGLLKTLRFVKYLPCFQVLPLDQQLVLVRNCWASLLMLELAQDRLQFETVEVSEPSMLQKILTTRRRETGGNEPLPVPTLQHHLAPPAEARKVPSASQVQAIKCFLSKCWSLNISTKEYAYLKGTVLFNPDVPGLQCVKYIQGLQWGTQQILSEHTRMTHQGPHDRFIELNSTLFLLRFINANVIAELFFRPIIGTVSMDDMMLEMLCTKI
DAX1 inh-2: blocks DAX1 repression of SF-1 activated StAR promoter | HEK293T StAR-luciferase reporter, SF-1/DAX-1 repression relief | inhibition, % at 6.8 µM | actives 1.1% (n = 370,000) | AID 652010;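 active = inhibition above the mean over all tested compounds plus 3 SD, cut at about 3.6% in these data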;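 note: 0% = DAX-1 cells with DMSO and 100% = cells lacking DAX-1 with DMSO; higher inhibition means more luminescence from relief of DAX-1 repression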
ssDAF12 agonist: activators of S. stercoralis DAF-12 nuclear receptor. activation, % at 6.8 µM. actives 1% (n = 370,000). HEK293 ssDAF-12/GRIP1 lit1-tk-luc reporter, luminescence; % of 3 µM dafachronic acid response;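 active = activation above the mean over all tested compounds plus 3 SD, cut at about 0.9% in these data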;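 note: 0% = DMSO-only wells and 100% = 3 µM delta7-dafachronic acid wells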
Active calls of the source: *; nt = no result given. The list is not random: actives were taken first. Their share in the collection is about 5.7%.

SMILES | AHR activator | hgDAF12 agonist | hcDAF-12 act | DAX1 inh-1 | DAX1 inh-2 | ssDAF12 agonist
O=C1c2nccnc2C(=O)N1Cc1ccccc1 | nt | -2 | -2 | 0 | -2 | -1
Fc1ccc(-c2csc3ncnc(N4CCc5ccccc5C4)c23)cc1 | 0 | -2 | -1 | -2 | 0 | -2
CN1CCN(c2nc3c(c(=O)[nH]c(=O)n3C)n2Cc2cccc(Br)c2)CC1 | -1 | 2 | -2 | 0 | 0 | -1
CN(C)/C=C(\C#N)c1nc2ccccc2[nH]1 | 4 | 2 | -1 | 0 | 0 | 0
COc1ccc(/C=C2\Oc3cc(OCC(=O)N4CCC[C@H]4C(=O)O)ccc3C2=O)c(OC)c1 | 0 | nt | nt | 6.7* | nt | nt
CCc1ccc(NC(=S)N2CCCCCCC2)cc1 | 5 | 11* | 0 | 1 | 3 | 0
O=C(CSc1nnc2ccc(-c3cccnc3)nn12)Nc1ccc(F)cc1F | 79* | 0 | 0 | 1 | 0 | -1
COc1ccc2c3n(nc2c1)CCN=C3c1ccc(C)cc1 | 22 | 2 | 3 | 0 | 0 | -1
Cc1nn(-c2nc3ccccc3s2)c(N)c1-c1ccc(Cl)cc1 | 77* | 2 | -2 | 1 | 0 | 0
COc1ccccc1OCCCN1C(=O)C(=O)c2cccc(C)c21 | 24 | 3 | 4 | 2 | -1 | -1
O=C(c1ccc(Cl)cc1)c1cnc(-c2ccccc2)s1 | nt | 0 | 0 | 1 | 0 | -1
Cc1cccc(OCC(=O)Nc2cc(C)ccc2O)c1 | 5 | 2 | 2 | 0 | -1 | 1.1*
O=C(Nc1ccc(N=Nc2ccccc2)cc1)c1ccccc1Cl | -7 | 11* | 2 | 3 | 3.9* | -1
C=CCNc1nc2cc(-c3ccccc3OC)sc2c(=O)n1C | nt | 11* | 2 | nt | 0 | 0
CCN(CC(=O)NCc1ccc(Cl)cc1)C(=O)c1cc(S(=O)(=O)N2CCOCC2)ccc1C | 0 | -1 | -2 | 1 | -1 | -1
COc1ccccc1NC(=O)/C=C1\NC(=O)CS1 | 22 | 2 | -1 | 2 | 1 | -1
CN(C)CCN1CC(O)=C(c2nc3ccccc3s2)C1=N | 6 | 4 | -1 | 4.8* | 0 | -1
CCN(c1ccccc1)S(=O)(=O)c1ccc(Cl)c(NC(=O)COC(=O)c2cc(O)c3ccccc3c2O)c1 | 123* | nt | nt | nt | nt | nt
COC(=O)c1n[nH]c2ccccc12 | 28 | 2 | 6.2* | 0 | 1 | 1.0*
COC(=O)c1ccc2nc(C3CCCCC3)c(Cc3ccc(C)cc3)n2c1 | nt | 5 | 3 | nt | 1 | 1.0*
O=C(CN1CCN(Cc2ccc3c(c2)OCO3)CC1)Nc1ccc(F)cc1 | 0 | 3 | -2 | 4.8* | 0 | -1
CC(=O)NC(CC(=O)OCC(=O)NCCc1ccccc1)c1ccccc1 (configuration not stated) | 4 | -1 | 0 | 1 | 2 | -1
O=c1cc(Cl)[nH]c(=O)n1CCNc1ncc(C(F)(F)F)cc1Cl | 19 | 11* | 5 | 2 | 1 | -1
NC(N)=N/N=C/c1ccc(OCc2ccc(Cl)cc2)cc1 | 6 | 13* | -1 | -1 | 1 | -1
COc1ccc(NC(=O)CCC(=O)OC(C(=O)c2ccccc2)c2ccccc2)cc1 (configuration not stated) | 0 | -2 | -2 | 2 | 0 | -2
SMILES | AHR activator | hgDAF12 agonist | hcDAF-12 act | DAX1 inh-1 | DAX1 inh-2 | ssDAF12 agonist
N#Cc1cnc(SCC(=O)Nc2ccccc2C(F)(F)F)nc1N | 2 | 1 | -2 | 0 | 0 | -1
CCCCc1nc2sc3c(=O)n(N)cnc3c2c2c1CCCC2 | 2 | 2 | 1 | 0 | 0 | -2
COc1ccc(/C=C/CN2CCN(Cc3cccc(OC)c3)C(CCO)C2)cc1 (configuration not stated) | 5 | 1 | 1 | 4.2* | -1 | -2
Cc1ccc(-c2n[nH]c(=S)n2/N=C/c2cccs2)cc1 | 55* | -3 | -2 | -1 | 0 | -1
O=C(Cc1ccc(Br)cc1)c1ccc(O)cc1O | 1 | 9 | 1 | 2 | 1 | -1
Cc1cc(C)cc(NC(=O)Nc2cccc(S(N)(=O)=O)c2)c1 | 58* | 5 | 0 | nt | 0 | -1
Cc1ccc(C2CC(c3ccco3)n3ncnc3N2)cc1 (configuration not stated) | 2 | 0 | 0 | 0 | -1 | -2
COc1cccc2sc(NNC(=O)C3COc4ccccc4O3)nc12 (configuration not stated) | 39 | -1 | 1 | -2 | 0 | 0
CC1=C(CC(=O)c2ccccc2)C(=O)c2ccccc2C1=O | 48* | -4 | 4 | -1 | -2 | 0
O=S(=O)(NCC(c1ccco1)N1CCc2ccccc2C1)c1ccc(Br)cc1 (configuration not stated) | -1 | 2 | -1 | 0 | 3.7* | -1
CCc1c(C(=O)NNC(=S)Nc2ccc(S(=O)(=O)Nc3ncccn3)cc2)csc1C | 1 | 0 | -1 | 0 | 4.0* | -1
CCC(=O)Nc1ccc(-c2nn3c(C)nnc3s2)cc1C | 54* | 4 | 2 | 0 | 1 | -1
CCn1c(SCC(=O)Nc2ccc(-c3nc4ccc(C)cc4s3)cc2)nnc1-c1ccccc1 | 3 | nt | nt | nt | nt | nt
CC(C)c1nnc(NC(=O)CCCC(=O)O)s1 | -1 | 0 | 0 | 0 | 0 | -1
CC(C)NC(=S)N=Nc1c(O)[nH]c2ccc([N+](=O)[O-])cc12 | 60* | 3 | 1 | 0 | -1 | -1
CC1(C)C2CCC1(C)C(Nc1ccccc1)C2 (configuration not stated) | 2 | -1 | 1 | -1 | 0 | -1
Cc1ccc(S(=O)(=O)/N=C(/Nc2c(C)cccc2C)c2ccccc2)cc1 | -1 | -1 | -1 | -1 | 0 | -1
CCc1nc(N2CCN(C(=O)c3ccccc3)CC2)c(C#N)c2c1COC(C)(C)C2 | -4 | -5 | -3 | -1 | -2 | -2
COc1cc(-c2nc3c4ccccc4nc(=S)n3[nH]2)cc(OC)c1OC | 71* | -2 | 0 | 0 | 0 | -1
CCOC(=O)c1c(C)[nH]c(C(=O)OCC(=O)Nc2ccc(OC)c(Cl)c2)c1C | 6 | 0 | -3 | 0 | 0 | -1
CCC(=O)N(C)C[C@H]1Oc2ncc(C#Cc3cccnc3)cc2C(=O)N([C@@H](C)CO)C[C@@H]1C | nt | -4 | -1 | 0 | 3 | -1
O=C(c1ccc(Cl)cc1)c1cnc(Nc2ccccc2Cl)s1 | -3 | 13* | 2 | 2 | 1 | 0
Cc1cccn2cc(-c3ccccc3)nc12 | 38 | 13* | 5 | 3 | 3 | 1.1*
O=C(Nc1ccccn1)c1nc(-c2ccccc2)n(-c2ccccc2)n1 | 56* | -3 | -2 | -2 | 0 | -1
COc1cc(/C=N/NC(=O)CN2CCCCC2)ccc1OCc1ccc(Br)cc1 | 20 | 12* | 3 | 2 | 2 | 0
Cc1ccc2c(c1)/C(=C/c1ccc(F)cc1)C(=O)N2 | 10 | 0 | -2 | 0 | -1 | -1
